Results filed as inconclusive are left out. Calls of active or inactive are those of the source. How the source made its calls, unless noted: active means hit-call score of the fitted dose curve at least 0.9, where 1 is the maximum; inactive means score below 0.9.
How the values were obtained:
[1] = read-out: E-selectin (Homo sapiens) (UniProt P16581); test: BSK_SAg_Eselectin: BioMAP Diversity Plus: SAg Assay for Eselectin Biomarker Activity (AID 2283091); details: primary human HUVEC with PBMC; actives raise or lower the signal
In short: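 Primary human endothelial cells and peripheral blood mononuclear cells were co-cultured and exposed to chemical for 24 hours. E-selectin levels were then quantified by ELISA, with bidirectional curve fitting normalised to DMSO controls.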

[2] = read-out: Monokine induced gamma interferon (MIG), CXCL9 (gene 4283); test: BSK_SAg_MIG: BioMAP Diversity Plus: SAg Assay for Monokine induced gamma interferon (MIG) Biomarker Activity (AID 2283092); details: primary human HUVEC with PBMC; actives raise or lower the signal
In short: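 Endothelial cells and PBMC were co-cultured, exposed to test chemicals, and sampled 24 h later. MIG was measured by ELISA, and responses were fitted in both directions relative to DMSO.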

[3] = BSK_SAg_PBMCCytotoxicity: PBMC Cytotoxicity Assessment in the BioMAP Diversity Plus: SAg Assay (AID 2283093); details: primary human HUVEC with PBMC;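 further: PBMC viability measured as Alamar Blue reduction fluorescence at 546/580 nm; fitted both ways against DMSO so a hit may be loss or gain of signal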;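 on AC50: PBMC superantigen activated with SEB plus TSST-1 one hour after compound addition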
In short: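 Alamar Blue reduction (6 h, 546/580 nm) reports PBMC cytotoxicity after 90 h superantigen activation (SEB, TSST-1; 20 ng/mL final each) with 1 h compound pre-treatment. Gain or loss of signal fitted versus DMSO.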

[4] = read-out: Interleukin-8 (IL8), CXCL8 (gene 3576); test: BSK_SAg_IL8: BioMAP Diversity Plus: SAg Assay for Interleukin-8 (IL8) Biomarker Activity (AID 2283094); details: primary human HUVEC with PBMC; actives raise or lower the signal
In short: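 Primary human endothelial cells with PBMC, exposed 24 h; IL-8 determined by ELISA, analysed bidirectionally relative to DMSO.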

[5] = BSK_SAg_Proliferation: Cell Proliferation Assessment in the BioMAP Diversity Plus: SAg Assay (AID 2283095); details: primary human HUVEC with PBMC;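 further: relative cell number as total protein by SRB absorbance in sub-confluent culture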
In short: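 A human primary co-culture of umbilical vein endothelium and blood mononuclear cells receives compound; relative cell number is quantified at 96 h by SRB staining and 560 nm absorbance, with DMSO-referenced bidirectional curve fitting.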

[6] = BSK_SAg_SRB: Viability Assessment in the BioMAP Diversity Plus: SAg Assay (AID 2283096); details: primary human HUVEC with PBMC;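 further: cells read one day after compound addition; hits may be either gain or loss of signal compared with DMSO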
In short: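 This overt-cytotoxicity endpoint quantifies protein in human endothelial/PBMC co-cultures at 24 h using SRB absorbance (560 nm) after trichloroacetic acid fixation. Values reflect signal change from the DMSO negative control, fitted bidirectionally.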

[7] = biological target: human CYP19A1, CYP19A1 (gene 1588) (UniProt P11511); test: NVS_ADME_hCYP19A1: NovaScreen (NVS) CYP450-related Enzyme Activity (ADME) Assay for human CYP19A1 (AID 2283098; active means hit-call score of the fitted dose curve at least 0.9, where 1 is the maximum;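 on AC50: potency for inhibitors seen as loss of fluorescent enzyme signal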)
human CYP19A1, CYP19A1 (gene 1588), sequence (P11511 whole entry, looked up): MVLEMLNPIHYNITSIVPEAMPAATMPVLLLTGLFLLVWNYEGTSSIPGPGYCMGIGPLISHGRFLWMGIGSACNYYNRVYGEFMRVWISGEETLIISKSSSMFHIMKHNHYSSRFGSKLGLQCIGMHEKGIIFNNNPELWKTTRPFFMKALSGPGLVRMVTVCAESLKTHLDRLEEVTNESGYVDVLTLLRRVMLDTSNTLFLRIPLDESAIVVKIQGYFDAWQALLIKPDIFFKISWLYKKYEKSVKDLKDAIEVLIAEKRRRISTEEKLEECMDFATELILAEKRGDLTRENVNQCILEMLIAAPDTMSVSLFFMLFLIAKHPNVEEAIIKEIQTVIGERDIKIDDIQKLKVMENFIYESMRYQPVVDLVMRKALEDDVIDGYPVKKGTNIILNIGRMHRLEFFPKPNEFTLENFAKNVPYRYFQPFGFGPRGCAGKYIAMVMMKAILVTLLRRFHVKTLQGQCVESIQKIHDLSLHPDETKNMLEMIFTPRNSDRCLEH
In short: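 Compounds were first screened at 10 uM in duplicate against purified enzyme, with a fluorogenic substrate and fluorescence intensity detection after 0.5 h. Inhibition appears as reduced signal against acetonitrile control.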

[8] = biological target: human CYP2B6, CYP2B6 (gene 1555) (UniProt P20813); test: NVS_ADME_hCYP2B6: NovaScreen (NVS) CYP450-related Enzyme Activity (ADME) Assay for human CYP2B6 (AID 2283101; active means hit-call score of the fitted dose curve at least 0.9, where 1 is the maximum)
human CYP2B6, CYP2B6 (gene 1555), sequence (P20813 whole entry, looked up): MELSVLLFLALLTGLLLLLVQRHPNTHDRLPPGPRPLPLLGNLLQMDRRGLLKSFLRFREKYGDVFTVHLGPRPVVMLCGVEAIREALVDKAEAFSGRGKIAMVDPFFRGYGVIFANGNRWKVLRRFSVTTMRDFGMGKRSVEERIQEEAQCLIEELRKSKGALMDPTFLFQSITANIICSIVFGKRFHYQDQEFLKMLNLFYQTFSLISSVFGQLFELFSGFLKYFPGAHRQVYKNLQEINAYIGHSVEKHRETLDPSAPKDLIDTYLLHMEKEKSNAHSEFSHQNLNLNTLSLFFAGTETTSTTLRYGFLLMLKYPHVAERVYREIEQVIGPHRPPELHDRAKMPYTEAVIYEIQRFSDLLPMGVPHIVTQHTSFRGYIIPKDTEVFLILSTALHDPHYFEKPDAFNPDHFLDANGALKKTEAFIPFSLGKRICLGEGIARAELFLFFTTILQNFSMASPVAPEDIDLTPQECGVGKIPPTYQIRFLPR
In short: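 Cell-free recombinant enzyme assay with a fluorogenic substrate; fluorescence intensity read 1 hour after dosing. Loss of signal relative to acetonitrile negative control indicates inhibition. Primary screen run in duplicate at 10 uM, actives then tested in concentration series.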

[9] = biological target: human CYP1A1, CYP1A1 (gene 1543) (UniProt P04798); test: NVS_ADME_hCYP1A1: NovaScreen (NVS) CYP450-related Enzyme Activity (ADME) Assay for human CYP1A1 (AID 2283100; active means hit-call score of the fitted dose curve at least 0.9, where 1 is the maximum)
human CYP1A1, CYP1A1 (gene 1543), sequence (P04798 whole entry, looked up): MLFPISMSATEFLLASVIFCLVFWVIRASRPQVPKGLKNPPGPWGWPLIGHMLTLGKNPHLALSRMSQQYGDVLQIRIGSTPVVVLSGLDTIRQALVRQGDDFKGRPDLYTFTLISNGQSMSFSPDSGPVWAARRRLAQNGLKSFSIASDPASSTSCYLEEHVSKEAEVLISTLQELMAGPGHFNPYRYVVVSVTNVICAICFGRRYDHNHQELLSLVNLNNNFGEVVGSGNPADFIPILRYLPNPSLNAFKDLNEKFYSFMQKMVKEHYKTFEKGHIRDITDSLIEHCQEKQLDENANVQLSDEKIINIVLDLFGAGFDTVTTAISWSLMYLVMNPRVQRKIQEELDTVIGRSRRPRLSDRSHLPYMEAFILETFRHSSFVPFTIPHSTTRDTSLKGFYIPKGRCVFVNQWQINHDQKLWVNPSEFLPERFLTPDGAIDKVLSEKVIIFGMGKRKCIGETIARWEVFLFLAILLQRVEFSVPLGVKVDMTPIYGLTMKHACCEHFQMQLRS
Description: NVS_ADME_hCYP1A1 is a biochemical, single-readout assay that uses extracted gene-proteins in a cell-free assay. Measurements were taken 1 hour after chemical dosing in a 96-well plate.NVS_ADME_hCYP1A1 is one of one assay component(s) measured or calculated from the NVS_ADME_hCYP1A1 assay. It is designed to make measurements of enzyme activity, a form of enzyme reporter, as detected with fluorescence intensity signals by Fluorescence technology.Data from the assay component NVS_ADME_hCYP1A1 was analyzed into 1 assay endpoint. This assay endpoint, NVS_ADME_hCYP1A1, was analyzed in the positive analysis fitting direction relative to Acetonitrile as the negative control and baseline of activity. Using a type of enzyme reporter, loss-of-signal activity can be used to understand changes in the enzymatic activity as they relate to the gene CYP1A1. Furthermore, this assay endpoint can be referred to as a primary readout, because this assay has produced multiple assay endpoints where this one serves a enzymatic activity function. To generalize the intended target to other relatable targets, this assay endpoint is annotated to the cyp intended target family, where the subfamily is xenobiotic metabolism.
Binding assays used specific radioligands (tritiated, iodinated) with non-radioactive competitive displacement ligands in agonist or antagonist protocols (as indicated) and various reference compounds and inhibitors to titrate specific binding to receptors and transporters. Most enzyme assays (CYPs, kinases, phosphatases, proteases, HDACs) used recombinant protein and specific substrates (fluorescence mostly, some colorimetric and radioactive) and inhibitors, followed by a biochemical separation of substrate and product. All assays for the biochemical HTS were initially run in duplicate at a single concentration (10 uM for CYP450 assays and 25 uM for all others). Assay-chemical combinations meeting a pre-defined threshold (e.g., 30% inhibition and other criteria defined below) were then run in singleton concentration-response format with maximum concentration of 20 uM for CYPs and 50 uM for all others. Each assay was run with positive and negative controls, and concurrent controls on every plate. The follow-up (secondary) screen tested active chemical-pairs in concentration series, as well as a few additional assays not tested in the primary screen, some selected negative inactives, and several cases re-run in the concentration series for confirmatory purposes.

[10] = biological target: human CYP2A6, CYP2A6 (gene 1548) (UniProt P11509); test: NVS_ADME_hCYP2A6: NovaScreen (NVS) CYP450-related Enzyme Activity (ADME) Assay for human CYP2A6 (AID 2283099; active means hit-call score of the fitted dose curve at least 0.9, where 1 is the maximum)
human CYP2A6, CYP2A6 (gene 1548), sequence (P11509 whole entry, looked up): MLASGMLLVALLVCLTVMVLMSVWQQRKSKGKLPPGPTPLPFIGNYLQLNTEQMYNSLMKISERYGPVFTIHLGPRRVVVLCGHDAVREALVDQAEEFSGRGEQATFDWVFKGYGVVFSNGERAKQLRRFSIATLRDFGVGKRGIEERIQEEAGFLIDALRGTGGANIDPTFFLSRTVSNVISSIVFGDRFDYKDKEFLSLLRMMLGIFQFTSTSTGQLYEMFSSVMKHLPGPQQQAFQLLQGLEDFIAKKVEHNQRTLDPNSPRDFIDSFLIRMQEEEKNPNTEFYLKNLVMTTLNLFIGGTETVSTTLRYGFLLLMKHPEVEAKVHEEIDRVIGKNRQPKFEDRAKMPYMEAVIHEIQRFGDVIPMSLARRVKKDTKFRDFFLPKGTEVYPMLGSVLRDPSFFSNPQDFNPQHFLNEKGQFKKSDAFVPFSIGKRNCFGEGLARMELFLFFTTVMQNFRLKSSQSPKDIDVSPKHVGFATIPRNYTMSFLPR
In short: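 Recombinant human CYP2A6 from insect cells was incubated with chemical for 0.5 h and activity read by fluorescence. Single-concentration duplicates at 10 uM preceded concentration-response testing to 20 uM, with activity referenced to acetonitrile.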

Measured: AC50

E-selectin (Homo sapiens), sequence (P16581 whole entry, looked up): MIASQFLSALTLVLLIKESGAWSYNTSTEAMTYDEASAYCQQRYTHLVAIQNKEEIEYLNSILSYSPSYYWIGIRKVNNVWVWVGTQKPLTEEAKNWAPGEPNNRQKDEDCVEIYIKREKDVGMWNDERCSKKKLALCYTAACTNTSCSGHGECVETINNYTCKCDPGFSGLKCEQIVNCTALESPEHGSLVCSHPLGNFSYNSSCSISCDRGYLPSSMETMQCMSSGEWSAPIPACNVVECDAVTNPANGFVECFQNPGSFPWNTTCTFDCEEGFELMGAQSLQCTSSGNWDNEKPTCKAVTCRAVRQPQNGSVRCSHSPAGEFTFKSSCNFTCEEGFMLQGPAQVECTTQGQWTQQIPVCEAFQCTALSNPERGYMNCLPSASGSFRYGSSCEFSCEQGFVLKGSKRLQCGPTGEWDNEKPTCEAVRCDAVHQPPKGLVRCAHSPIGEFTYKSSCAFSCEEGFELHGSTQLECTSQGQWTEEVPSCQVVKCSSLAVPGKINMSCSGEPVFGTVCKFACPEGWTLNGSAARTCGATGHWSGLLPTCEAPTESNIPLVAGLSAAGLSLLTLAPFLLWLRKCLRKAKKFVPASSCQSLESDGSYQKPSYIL

COc1cc(OC)nc(NC(=O)NS(=O)(=O)c2ncccc2OCC(F)(F)F)n1
inactive: [1] | [2] | [3] | [4] | [5] | [6]

CC1(C)C(C=C(Cl)Cl)C1C(=O)OC(C#N)c1cccc(Oc2ccccc2)c1 (stereo unspecified)
active: [5] 29.4 µM | [6] 6.38 µM
inactive: [1] | [2] | [3] | [4] | [7]

COCC(=O)N(c1c(C)cccc1C)C(C)C(=O)OC (stereo unspecified)
inactive: [1] | [2] | [3] | [5] | [7]
active: [6] 26.1 µM

Cc1c(COC(=O)[C@@H]2[C@H](/C=C(\Cl)C(F)(F)F)C2(C)C)cccc1-c1ccccc1
active: [1] 10.3 µM | [5] 14.1 µM | [6] 9.26 µM
inactive: [2] | [3] | [7]

Clc1nc(Cl)nc(Nc2ccccc2Cl)n1
inactive: [1] | [2] | [3] | [5] | [6]

CCOC(=O)C(C)OC(=O)c1cc(Oc2ccc(C(F)(F)F)cc2Cl)ccc1[N+](=O)[O-] (stereo unspecified)
active: [1] 10 µM | [5] 30.9 µM | [6] 14 µM
inactive: [2] | [3] | [7]

CS(=O)(=O)c1cc(C(F)(F)F)ccc1C(=O)c1cnoc1C1CC1
inactive: [1] | [2] | [3] | [5] | [6]

CN/C(=N\[N+](=O)[O-])NCc1cnc(Cl)s1
inactive: [1] | [2] | [3] | [5] | [6]

CCCN(CC)CC1COC2(CCC(C(C)(C)C)CC2)O1 (stereo unspecified)
active: [1] 12.9 µM | [3] 12.2 µM | [5] 6.99 µM
inactive: [2] | [6]

CCCCC(O)(Cn1cncn1)c1ccc(Cl)cc1Cl (stereo unspecified)
inactive: [2] | [3] | [6]
active: [1] 22.5 µM | [5] 29.9 µM | [8] 1.07 µM

CCOc1nc(F)cc2nc(S(=O)(=O)Nc3c(Cl)cccc3Cl)nn12
inactive: [1] | [2] | [3] | [5] | [6]

CCSC(=O)N1CCCCCC1
inactive: [1] | [2] | [3] | [5] | [6]

CNC(=O)Oc1cccc2ccccc12
active: [3] 15.9 µM | [5] 22.4 µM
inactive: [1] | [2] | [6] | [7]

O=C1C2CC=CCC2C(=O)N1SC(Cl)(Cl)Cl (stereo unspecified)
active: [1] 26.2 µM | [3] 32.6 µM | [5] 28.7 µM
inactive: [2] | [6] | [7]

CC1(C)CON(Cc2ccccc2Cl)C1=O
inactive: [1] | [2] | [3] | [5] | [6]

O=P(O)(O)CCCl
inactive: [1] | [2] | [3] | [5] | [6]

CNC(=O)N(C)c1nnc(C(C)(C)C)s1
inactive: [1] | [2] | [3] | [5] | [6]

CCOP(=O)(OCC)Oc1nc(Cl)c(Cl)cc1Cl
active: [5] 17.1 µM | [6] 20 µM | [9] 7.46 µM | [8] 8.04 µM
inactive: [1] | [2] | [3]

CSC(=O)c1c(C(F)F)nc(C(F)(F)F)c(C(=O)SC)c1CC(C)C
active: [1] 13.1 µM | [3] 27.6 µM | [5] 28.6 µM | [6] 14.6 µM
inactive: [2]

Nc1c(Cl)c(F)nc(OCC(=O)O)c1Cl
inactive: [1] | [2] | [3] | [5] | [6]

CC(C)(C)C(=O)C(Oc1ccc(Cl)cc1)n1cncn1 (stereo unspecified)
active: [7] 2.38 µM | [9] 1.62 µM
inactive: [1] | [2] | [3] | [5] | [6]

CCN(CC)c1nc(C)cc(OP(=S)(OC)OC)n1
inactive: [2] | [3] | [6] | [7]
active: [1] 10.5 µM | [5] 37 µM | [8] 4.4 µM

N#Cc1c(Cl)cccc1Cl
inactive: [1] | [2] | [3] | [5] | [6]

CC1(C)CCC(=Cc2ccc(Cl)cc2)C1(O)Cn1cncn1 (stereo unspecified)
inactive: [1] | [2] | [3] | [5] | [6]
active: [9] 0.908 µM

CC(C)C1(C)N=C(c2ncccc2C(=O)O)NC1=O (stereo unspecified)
inactive: [1] | [2] | [3] | [5] | [6]

COC(=O)c1c(C(F)F)nc(C(F)(F)F)c(C2=NCCS2)c1CC(C)C
inactive: [2]
active: [1] 20 µM | [3] 12.1 µM | [5] 14.6 µM | [6] 32.5 µM | [8] 5.93 µM

CC1(C)C(C(=O)OC(C#N)c2cccc(Oc3ccccc3)c2)C1(C)C (stereo unspecified)
active: [1] 13.1 µM | [5] 15.3 µM | [6] 7.56 µM
inactive: [2] | [3]

O=c1n(Cl)c(=O)n(Cl)c(=O)n1Cl
inactive: [1] | [2] | [3] | [5] | [6]

CN=C=S
active: [1] 12 µM | [5] 13.7 µM
inactive: [2] | [3] | [6] | [7]

CCN(CC)C(=O)C(C)Oc1cccc2ccccc12 (stereo unspecified)
inactive: [2] | [3] | [5] | [6] | [7]
active: [1] 1.06 µM | [8] 5.79 µM

COC(=O)N(C(=O)N1CO[C@@]2(C(=O)OC)Cc3cc(Cl)ccc3C2=N1)c1ccc(OC(F)(F)F)cc1
inactive: [1] | [2] | [3]
active: [5] 7.29 µM | [6] 5.59 µM

CCC(C)n1c(=O)[nH]c(C)c(Br)c1=O (stereo unspecified)
inactive: [1] | [2] | [3] | [5] | [6]

CCOP(=S)(OCC)Oc1nc(Cl)n(C(C)C)n1
inactive: [1] | [2] | [3] | [5] | [6]
active: [8] 1 µM

CC(C)N1C(=O)c2ccccc2NS1(=O)=O
inactive: [1] | [2] | [3] | [5] | [6]

O=C(O)c1c(Cl)ccc2cc(Cl)cnc12
inactive: [1] | [2] | [3] | [5] | [6]

CCNP(=S)(OC)O/C(C)=C/C(=O)OC(C)C (stereo unspecified)
active: [9] 2.43 µM | [8] 0.723 µM
inactive: [1] | [2] | [3] | [5] | [6]

COP(=S)(OC)Oc1ccc([N+](=O)[O-])c(C)c1
active: [1] 29.6 µM | [5] 24.9 µM | [10] 1.98 µM | [8] 1.3 µM
inactive: [2] | [3] | [6] | [7]

CCNC(=O)NC(=O)C(C#N)=NOC
inactive: [1] | [2] | [3] | [5] | [6]

Source: PubChem BioAssay (EPA / NIEHS)
